Test results: PubChem BioAssay (EPA / NIEHS)
The source made the active and inactive calls. How the source made its calls: active means hit-call score of the fitted dose curve at least 0.9, where 1 is the maximum; inactive means score below 0.9.

Legend:
[1] = read-out: Transforming growth factor beta 1 (TGFb1), TGFB1 (gene 7040); experiment: BSK_KF3CT_TGFb1: BioMAP Diversity Plus: KF3CT Assay for Transforming growth factor beta 1 (TGFb1) Biomarker Activity (AID 2283072); conditions: primary human keratinocytes with fibroblasts; actives raise or lower the signal
In short: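 Read-out: ELISA for TGF-b1 in keratinocyte/foreskin fibroblast human skin co-culture, 24 h after dosing; bidirectional curve fit vs DMSO baseline; gain or loss of signal scored.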

[2] = read-out: C-C motif chemokine 2 (Homo sapiens) (UniProt P13500); experiment: BSK_KF3CT_MCP1: BioMAP Diversity Plus: KF3CT Assay for Monocyte Chemoattractant Protein 1 (MCP1/CCL2) Biomarker Activity (AID 2283073); conditions: primary human keratinocytes with fibroblasts; actives raise or lower the signal
In short: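 Biomarker MCP-1 is measured by ELISA in primary human keratinocytes co-cultured with foreskin fibroblasts, 24 h after chemical treatment; DMSO serves as the negative control and activity baseline.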

[3] = read-out: Matrix Metallopeptidase 9 (MMP9), MMP9 (gene 4318); experiment: BSK_KF3CT_MMP9: BioMAP Diversity Plus: KF3CT Assay for Matrix Metallopeptidase 9 (MMP9) Biomarker Activity (AID 2283074); conditions: primary human keratinocytes with fibroblasts; actives raise or lower the signal;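 on AC50: MMP9 protein level quantified by ELISA in the co-culture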
In short: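 Values come from bidirectional fitting relative to DMSO of MMP-9 levels, which were measured by ELISA. Measurements were taken 24 h after chemical dosing of a keratinocyte and foreskin fibroblast co-culture.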

[4] = read-out: urokinase plasminogen activator (uPA), PLAU (gene 5328); experiment: BSK_KF3CT_uPA: BioMAP Diversity Plus: KF3CT Assay for urokinase plasminogen activator (uPA) Biomarker Activity (AID 2283075); conditions: primary human keratinocytes with fibroblasts; actives raise or lower the signal
In short: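 Values derive from bidirectional fitting against DMSO controls. Keratinocyte/foreskin fibroblast co-cultures received chemical; 24 h later uPA was detected by ELISA, with SRB total-protein staining in parallel wells for overt cytotoxicity.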

CD40, CD40 (gene 958) [5] = experiment: BSK_LPS_CD40: BioMAP Diversity Plus: LPS Assay for CD40 Biomarker Activity (AID 2283076); conditions: primary human HUVEC with PBMC; actives raise or lower the signal
In short: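 Using a multiplexed primary human co-culture (umbilical vein endothelium plus PBMC), CD40 was read by ELISA 24 h after dosing, with cytotoxicity tracked by sulforhodamine B staining of parallel cultures and activity fitted bidirectionally versus DMSO.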

[6] = read-out: E-selectin (Homo sapiens) (UniProt P16581); experiment: BSK_LPS_Eselectin: BioMAP Diversity Plus: LPS Assay for Eselectin Biomarker Activity (AID 2283077); conditions: primary human HUVEC with PBMC; actives raise or lower the signal
In short: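 Dose chemical onto LPS-driven HUVEC/PBMC co-culture; after 24 h, run ELISA for E-selectin; fit up- and down-going responses relative to DMSO control.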

[7] = read-out: Interleukin-8 (IL8), CXCL8 (gene 3576); experiment: BSK_LPS_IL8: BioMAP Diversity Plus: LPS Assay for Interleukin-8 (IL8) Biomarker Activity (AID 2283078); conditions: primary human HUVEC with PBMC; actives raise or lower the signal
In short: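 In this LPS system, chemical-treated human umbilical vein endothelium/PBMC co-cultures were harvested at 24 h for IL-8 ELISA.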

[8] = BSK_LPS_SRB: Viability Assessment in the BioMAP Diversity Plus: LPS Assay (AID 2283079); conditions: primary human HUVEC with PBMC;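 further: total protein by sulforhodamine B absorbance as a cytotoxicity measure; measured one day after compound addition; fitted in both directions against DMSO so loss or gain of signal counts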
In short: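 Cytotoxicity endpoint in human endothelial–PBMC co-culture: 24 h exposure, then SRB (0.1%) staining, 560 nm read.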

[9] = read-out: Interleukin-1 alpha (IL1a), IL1A (gene 3552); experiment: BSK_LPS_IL1a: BioMAP Diversity Plus: LPS Assay for Interleukin-1 alpha (IL1a) Biomarker Activity (AID 2283080); conditions: primary human HUVEC with PBMC; actives raise or lower the signal
In short: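 Primary human HUVEC and PBMC co-culture stimulated with LPS is dosed and harvested at 24 h. Both increases and decreases in ELISA-measured IL-1a are scored relative to DMSO.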

[10] = read-out: Monocyte Chemoattractant Protein-1 (MCP1), CCL2 (gene 6347); experiment: BSK_LPS_MCP1: BioMAP Diversity Plus: LPS Assay for Monocyte Chemoattractant Protein-1 (MCP1) Biomarker Activity (AID 2283081); conditions: primary human HUVEC with PBMC; actives raise or lower the signal;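 on AC50: secreted MCP-1 protein quantified by ELISA in culture supernatant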
In short: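 Values derive from bidirectional fitting against DMSO of ELISA-measured MCP-1 in a human primary endothelial and mononuclear cell co-culture, 24 h after chemical addition under LPS activation.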

[11] = read-out: Macrophage colony-stimulating factor (MCSF), CSF1 (gene 1435); experiment: BSK_LPS_MCSF: BioMAP Diversity Plus: LPS Assay for Macrophage colony-stimulating factor (MCSF) Biomarker Activity (AID 2283083); conditions: primary human HUVEC with PBMC; actives raise or lower the signal
In short: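 Bidirectional fit versus DMSO of ELISA-measured M-CSF in co-cultured human umbilical vein endothelial cells and PBMC, sampled 24 h after dosing.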

[12] = read-out: Tissue Factor, F3 (gene 2152); experiment: BSK_LPS_TissueFactor: BioMAP Diversity Plus: LPS Assay for Tissue Factor Biomarker Activity (AID 2283084); conditions: primary human HUVEC with PBMC; actives raise or lower the signal
In short: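 Read-out: CD142 ELISA, 24 h. System: LPS-driven human endothelial/PBMC co-culture. Analysis: up- or down-signal fitted against DMSO.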

[13] = read-out: Tumor necrosis factor (Homo sapiens) (UniProt P01375); experiment: BSK_LPS_TNFa: BioMAP Diversity Plus: LPS Assay for Tumour Necrosis Factor alpha (TNFa) Biomarker Activity (AID 2283085); conditions: primary human HUVEC with PBMC; actives raise or lower the signal;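 on AC50: TNFa protein level quantified by ELISA in the co-culture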
In short: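 HUVEC/PBMC co-culture, LPS-stimulated; 24 h post-dose; TNFa by ELISA; gain or loss of signal fitted bidirectionally vs DMSO baseline.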

[14] = read-out: Vascular cell adhesion molecule 1 (VCAM1), VCAM1 (gene 7412); experiment: BSK_LPS_VCAM1: BioMAP Diversity Plus: LPS Assay for Vascular cell adhesion molecule 1 (VCAM1) Biomarker Activity (AID 2283086); conditions: primary human HUVEC with PBMC; actives raise or lower the signal
In short: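 ELISA read-out of VCAM-1 at 24 h post-dosing in an LPS-driven HUVEC/PBMC primary human co-culture; gain or loss of signal fitted bidirectionally against DMSO baseline. Cytotoxicity tracked in parallel cultures by SRB total-protein staining.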

CD38, CD38 (gene 952) = experiment: BSK_SAg_CD38: BioMAP Diversity Plus: SAg Assay for CD38 Biomarker Activity (AID 2283087); conditions: primary human HUVEC with PBMC; actives raise or lower the signal
In short: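 Measures CD38 on a human endothelial/PBMC co-culture driven by SEB and TSST-1, 24 h after compound exposure, using ELISA with fluorescence detection; DMSO defines baseline for bidirectional curve fitting.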

CD40, CD40 (gene 958) [15] = experiment: BSK_SAg_CD40: BioMAP Diversity Plus: SAg Assay for CD40 Biomarker Activity (AID 2283088); conditions: primary human HUVEC with PBMC; actives raise or lower the signal
In short: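 Endpoint derived by fitting increases or decreases versus DMSO controls. CD40 is detected by fluorescence ELISA in a human vascular co-culture of endothelium and PBMC at 24 h.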

CD69, CD69 (gene 969) = experiment: BSK_SAg_CD69: BioMAP Diversity Plus: SAg Assay for CD69 Biomarker Activity (AID 2283089); conditions: primary human HUVEC with PBMC; actives raise or lower the signal;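 on AC50: cell surface CD69 protein quantified by ELISA with fluorescence detection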
In short: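 Endothelial/PBMC co-culture; chemical added; 24 h incubation; CD69 ELISA with fluorescence detection; bidirectional fit vs DMSO.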

[16] = read-out: Monocyte Chemoattractant Protein-1 (MCP1), CCL2 (gene 6347); experiment: BSK_SAg_MCP1: BioMAP Diversity Plus: SAg Assay for Monocyte Chemoattractant Protein-1 (MCP1) Biomarker Activity (AID 2283090); conditions: primary human HUVEC with PBMC; actives raise or lower the signal
In short: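 Values derive from bidirectional fitting of ELISA-measured MCP1 against DMSO controls. Readings were taken 24 h after dosing human vascular endothelial cells co-cultured with peripheral blood mononuclear cells under superantigen stimulation.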

[17] = read-out: E-selectin (Homo sapiens) (UniProt P16581); experiment: BSK_SAg_Eselectin: BioMAP Diversity Plus: SAg Assay for Eselectin Biomarker Activity (AID 2283091); conditions: primary human HUVEC with PBMC; actives raise or lower the signal
In short: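 Endpoint values derive from bidirectional fitting relative to DMSO, using ELISA-measured E-selectin in a human vascular co-culture (umbilical vein endothelium plus PBMC) sampled 24 h after dosing.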

Chain of E-selectin (Homo sapiens) (P16581 whole entry, looked up): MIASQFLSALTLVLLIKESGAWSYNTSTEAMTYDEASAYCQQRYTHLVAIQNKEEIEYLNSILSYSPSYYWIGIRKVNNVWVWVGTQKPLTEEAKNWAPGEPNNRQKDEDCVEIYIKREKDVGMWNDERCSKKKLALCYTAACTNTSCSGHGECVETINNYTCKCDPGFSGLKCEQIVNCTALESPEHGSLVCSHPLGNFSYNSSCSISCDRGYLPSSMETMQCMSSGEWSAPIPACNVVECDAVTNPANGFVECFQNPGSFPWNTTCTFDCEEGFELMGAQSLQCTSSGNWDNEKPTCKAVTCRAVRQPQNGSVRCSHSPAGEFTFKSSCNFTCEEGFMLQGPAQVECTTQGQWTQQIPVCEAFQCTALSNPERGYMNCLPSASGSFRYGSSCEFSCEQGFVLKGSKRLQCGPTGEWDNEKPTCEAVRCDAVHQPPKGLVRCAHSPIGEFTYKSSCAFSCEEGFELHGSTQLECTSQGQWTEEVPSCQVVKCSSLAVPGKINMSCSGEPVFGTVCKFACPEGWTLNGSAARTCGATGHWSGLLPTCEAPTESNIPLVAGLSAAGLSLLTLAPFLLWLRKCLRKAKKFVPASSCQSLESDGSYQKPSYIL
Chain of Tumor necrosis factor (Homo sapiens) (P01375 whole entry, looked up): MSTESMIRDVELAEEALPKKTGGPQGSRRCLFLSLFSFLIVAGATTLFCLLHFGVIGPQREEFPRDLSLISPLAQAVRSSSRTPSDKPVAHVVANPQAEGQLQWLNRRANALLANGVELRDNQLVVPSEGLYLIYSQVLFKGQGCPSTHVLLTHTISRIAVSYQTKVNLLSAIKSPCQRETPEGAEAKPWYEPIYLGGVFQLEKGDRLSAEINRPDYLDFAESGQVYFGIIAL

CCN(CC)CCOc1ccc(C(=C(Cl)c2ccccc2)c2ccccc2)cc1
AC50 [1]: 12.4 µM (active)
AC50 [2]: 14.3 µM (active)
AC50 [3]: 11.7 µM (active)
AC50 [4]: 13.7 µM (active)
AC50 (CD40, CD40 (gene 958) [5]): 8.67 µM (active)
AC50 [6]: 13.3 µM (active)
AC50 [7]: 11.3 µM (active)
AC50 [8]: 10.4 µM (active)
AC50 [9]: 8.81 µM (active)
AC50 [10]: 14.3 µM (active)
AC50 [11]: 9.21 µM (active)
AC50 [12]: 29.8 µM (active)
AC50 [13]: 11.8 µM (active)
AC50 [14]: 13.2 µM (active)
AC50 (CD38, CD38 (gene 952)): 8.84 µM (active)
AC50 (CD40, CD40 (gene 958) [15]): 11 µM (active)
AC50 (CD69, CD69 (gene 969)): 12.4 µM (active)
AC50 [16]: 11.2 µM (active)
AC50 [17]: 13.5 µM (active)

C/C=C/c1ccc(OC)cc1
outcome [1]: inactive
outcome [2]: inactive
outcome [3]: inactive
outcome [4]: inactive
outcome (CD40, CD40 (gene 958) [5]): inactive
outcome [6]: inactive
outcome [7]: inactive
outcome [8]: inactive
outcome [9]: inactive
AC50 [10]: 13.8 µM (active)
outcome [11]: inactive
outcome [12]: inactive
outcome [13]: inactive
outcome (CD38, CD38 (gene 952)): inactive
outcome (CD40, CD40 (gene 958) [15]): inactive
outcome (CD69, CD69 (gene 969)): inactive
outcome [16]: inactive
outcome [17]: inactive

S=c1[nH]c2ccccc2s1
outcome [1]: inactive
outcome [2]: inactive
outcome [3]: inactive
outcome [4]: inactive
outcome (CD40, CD40 (gene 958) [5]): inactive
outcome [6]: inactive
outcome [7]: inactive
outcome [8]: inactive
outcome [9]: inactive
outcome [10]: inactive
outcome [11]: inactive
AC50 [12]: 2.23 µM (active)
outcome [13]: inactive
outcome (CD38, CD38 (gene 952)): inactive
outcome (CD69, CD69 (gene 969)): inactive
outcome [16]: inactive
outcome [17]: inactive

CC(COCC(C)OC(=O)c1ccccc1)OC(=O)c1ccccc1 (stereo not drawn)
outcome [1]: inactive
outcome [2]: inactive
outcome [3]: inactive
outcome [4]: inactive
outcome (CD40, CD40 (gene 958) [5]): inactive
outcome [6]: inactive
outcome [7]: inactive
outcome [8]: inactive
outcome [9]: inactive
outcome [10]: inactive
outcome [11]: inactive
outcome [12]: inactive
outcome [13]: inactive
outcome (CD38, CD38 (gene 952)): inactive
outcome (CD40, CD40 (gene 958) [15]): inactive
outcome (CD69, CD69 (gene 969)): inactive
outcome [16]: inactive
outcome [17]: inactive

NC=O
outcome [1]: inactive
outcome [2]: inactive
outcome [3]: inactive
outcome [4]: inactive
outcome (CD40, CD40 (gene 958) [5]): inactive
outcome [6]: inactive
outcome [7]: inactive
outcome [8]: inactive
outcome [9]: inactive
outcome [10]: inactive
outcome [11]: inactive
outcome [12]: inactive
outcome [13]: inactive
outcome (CD38, CD38 (gene 952)): inactive
outcome (CD40, CD40 (gene 958) [15]): inactive
outcome (CD69, CD69 (gene 969)): inactive
outcome [16]: inactive
outcome [17]: inactive

CC(=O)S[C@H](C(=O)N[C@H]1Cc2ccccc2[C@H]2CCC[C@@H](C(=O)O)N2C1=O)C(C)C
outcome [1]: inactive
outcome [2]: inactive
outcome [3]: inactive
outcome [4]: inactive
outcome (CD40, CD40 (gene 958) [5]): inactive
outcome [6]: inactive
outcome [7]: inactive
outcome [8]: inactive
outcome [9]: inactive
outcome [10]: inactive
outcome [11]: inactive
outcome [12]: inactive
outcome [13]: inactive
outcome (CD38, CD38 (gene 952)): inactive
outcome (CD40, CD40 (gene 958) [15]): inactive
outcome (CD69, CD69 (gene 969)): inactive
outcome [16]: inactive
outcome [17]: inactive

CN(C)CCCN(C)CCCN(C)C
outcome [1]: inactive
outcome [2]: inactive
outcome [3]: inactive
outcome [4]: inactive
outcome [6]: inactive
outcome [7]: inactive
outcome [8]: inactive
outcome [9]: inactive
outcome [10]: inactive
outcome [11]: inactive
outcome [12]: inactive
outcome [13]: inactive
outcome [14]: inactive
outcome (CD38, CD38 (gene 952)): inactive
outcome (CD40, CD40 (gene 958) [15]): inactive
outcome (CD69, CD69 (gene 969)): inactive
outcome [16]: inactive
outcome [17]: inactive

O=C(Oc1ccccc1)c1cccc(C(=O)Oc2ccccc2)c1
outcome [1]: inactive
outcome [2]: inactive
outcome [3]: inactive
outcome [4]: inactive
outcome (CD40, CD40 (gene 958) [5]): inactive
outcome [6]: inactive
outcome [7]: inactive
outcome [8]: inactive
outcome [9]: inactive
outcome [10]: inactive
outcome [11]: inactive
outcome [12]: inactive
outcome [13]: inactive
outcome (CD38, CD38 (gene 952)): inactive
outcome (CD40, CD40 (gene 958) [15]): inactive
outcome (CD69, CD69 (gene 969)): inactive
outcome [16]: inactive
outcome [17]: inactive

Cn1cnc2c1c(=O)[nH]c(=O)n2C
outcome [1]: inactive
outcome [2]: inactive
outcome [3]: inactive
outcome [4]: inactive
outcome (CD40, CD40 (gene 958) [5]): inactive
outcome [6]: inactive
outcome [7]: inactive
outcome [8]: inactive
outcome [9]: inactive
outcome [10]: inactive
outcome [11]: inactive
outcome [12]: inactive
outcome [13]: inactive
outcome [14]: inactive
outcome (CD38, CD38 (gene 952)): inactive
outcome (CD40, CD40 (gene 958) [15]): inactive
outcome (CD69, CD69 (gene 969)): inactive
outcome [16]: inactive
outcome [17]: inactive
